High-throughput results: PubChem, several laboratories
STAT3 inh-1 – IL-6 driven STAT3 reporter inhibitors, primary screen, U3A cells, luciferase, luminescence, MLSCN library; IL-6 STAT3-luciferase reporter; host cell line lacks STAT1; inhibition, % at 5.5 µM; 190,000 tested, 0.89% active;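 active means inhibition above the mean inhibition across all screened compounds plus 3 SD, cut at about 44% in these data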
STAT1 inh – STAT1 signaling inhibitors, primary screen, cell-based, HTS, luciferase reporter; NIH 3T3 STAT1-luciferase reporter, IFN-gamma, luminescence; inhibition, % at 5.5 µM; 200,000 tested, 0.35% active; AID 920, 2007;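 active means inhibition above a set limit, the mean inhibition across all tested compounds plus 3 SD, cut at about 34% in these data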
C8 TRAIL sens – viability loss with TRAIL in NB7+C8 cells, primary screen, TRAIL sensitizer project, cell-based, ATPlite luminescence | 360,000 tested, 1% active | inhibition (viability loss, TRAIL sensitization), % at 10 µM;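 active means compounds causing at least 50% loss of cell viability in the single-dose screen, relative to plate controls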
Platelet DG rel – inhibitors of platelet dense granule secretion, primary screen, cell-based, MLPCN, human platelets. human platelet-rich plasma, SFLLRN dense granule ATP release, luminescence. inhibition, %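 (compounds screened at 7.5 µM in platelet-rich plasma)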. 300,000 tested, 0.22% active. AID 1663, 2009;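 active means mean replicate score, as percent of positive control, at or above 50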
PPC-1+TRAIL kill – compounds killing PPC-1 cancer cells with TRAIL present, primary screen, TRAIL potentiator project, ATPLite luminescence, uHTS. PPC-1 cells + TRAIL, ATPLite viability luminescence. cell killing (% activity), % at 4 µM or 5 µM. 220,000 tested, 0.41% active;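 active means cell killing above 50% in the first pass at 4 µM, then a duplicate retest at 5 µM averaging 50% or more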
STAT3 inh-2 – STAT3 reporter inhibitors, retest of hits, confirmation, U3A cells, luciferase, luminescence; shares compounds with STAT3 inh-1; IL-6 STAT3 luciferase reporter; cell line lacks STAT1; inhibition, % at 5.7 µM; 1,200 tested, 45% active; AID 1265, 2008;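 active means inhibition above the hit cutoff computed for the primary STAT3 screen, cut at about 44% in these data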
NFkB inh STAT3ct – NF-kB reporter inhibitors in human cells, confirmation, counter-screen for STAT3 inhibitor project, cell-based, HEK293T, luciferase, TNF-alpha stimulus | inhibition, % at 5.7 µM | shares compounds with STAT3 inh-1 | 1,200 tested, 36% active | TNF-alpha induced;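 active means inhibition above the mean of solvent-only control wells plus 3 SD, cutoff set per campaign, cut at about 13% in these data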
STAT1 inh 2 – STAT1 reporter inhibitors, IFN-gamma induced, confirmation, counter-screen for STAT3 inhibitor project, cell-based, NIH 3T3, luciferase luminescence; shares compounds with STAT3 inh-1; NIH 3T3 STAT1-luciferase reporter; inhibition, % at 5.7 µM; 1,200 tested, 27% active; AID 1317, 2008;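 active means inhibition above the mean plus 3 SD of solvent-only control wells, limit set per screening run, cut at about 16% in these data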
PPC-1 tox – cytotoxicity in PPC-1 cells, confirmation, cytotoxicity control for TRAIL apoptosis potentiator project, cell-based, ATP content luminescence. shares compounds with PPC-1+TRAIL kill. PPC-1 viability, ATPlite luminescence, overnight. cytotoxicity, % at 5 µM. 1,200 tested, 50% active. AID 1447, 2008;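 active means reconfirmed compounds whose average cytotoxicity reaches 50% or more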
Each line names hits and unclear results; the compound was inactive in the other large screens (follow-up assays come after a bar, where shown). In the library only some 1.6% were active in any assay of this set; here they are far more common.

CN(C)S(=O)(=O)c1ccc(C(=O)NCCOc2ccccc2)cc1	none | PPC-1 tox inactive
CSCC[C@H]1COC[C@@H](Cc2ccccc2)N1c1ccccc1	none (no result: STAT3 inh-1, STAT1 inh, Platelet DG rel, PPC-1+TRAIL kill)
COc1ccc(C2NCCc3c2[nH]c2ccccc32)cc1CN1CCc2cc(OC)c(OC)cc2C1C (centres undefined)	none (no result: STAT3 inh-1, STAT1 inh) | PPC-1 tox inactive
Nc1[nH]n(-c2ccccc2)c(=O)c1N=Nc1ccc2c(c1)OCCO2	STAT3 inh-1 45, C8 TRAIL sens 55 | STAT3 inh-2 inactive | NFkB inh STAT3ct inactive | STAT1 inh 2 inactive | PPC-1 tox inactive
COc1ccc(-c2cc(=O)c3cc(OC)ccc3o2)cc1	STAT3 inh-1 73, C8 TRAIL sens 66, PPC-1+TRAIL kill 66 | STAT3 inh-2 53 | NFkB inh STAT3ct 31 | STAT1 inh 2 inactive | PPC-1 tox 68
O=[N+]([O-])c1ccc(N/N=C/c2sc(N3CCOCC3)nc2-c2ccccc2)c(S(=O)(=O)Nc2ccc(Cl)cc2)c1	STAT3 inh-1 81 | STAT3 inh-2 71 | NFkB inh STAT3ct 48 | STAT1 inh 2 54 | PPC-1 tox inactive
Cc1ccccc1Cn1ccc(NC(=O)CCSc2nc(-c3ccco3)cc(C(F)(F)F)n2)n1	none | PPC-1 tox inactive
Clc1ccccc1Nc1nnc(-c2ccncc2)s1	STAT3 inh-1 60, C8 TRAIL sens 60, Platelet DG rel 69, PPC-1+TRAIL kill 64 | STAT3 inh-2 inactive | NFkB inh STAT3ct 20 | STAT1 inh 2 inactive
CCN(CC)c1ccc2cc(-c3nc4ccccc4[nH]3)c(=O)oc2c1	STAT3 inh-1 99, C8 TRAIL sens 95, PPC-1+TRAIL kill 96 | STAT3 inh-2 76 | NFkB inh STAT3ct 50 | STAT1 inh 2 17 | PPC-1 tox 95
COc1ccc(Cl)cc1NC(=O)COC(=O)/C=C/c1c(C)nn(C2CCS(=O)(=O)C2)c1Cl (centres undefined)	STAT3 inh-1 46 | STAT3 inh-2 inactive | NFkB inh STAT3ct inactive | STAT1 inh 2 inactive
CN(C)c1ccc(-c2nc3ccccc3n2C)cc1	STAT3 inh-1 77, C8 TRAIL sens 82, PPC-1+TRAIL kill 88 | STAT3 inh-2 inactive | NFkB inh STAT3ct inactive | STAT1 inh 2 inactive | PPC-1 tox 88
Cc1cc(/C=N/Nc2nc(N)ncc2[N+](=O)[O-])c(C)n1-c1cccc(C(F)(F)F)c1	none (no result: STAT3 inh-1, STAT1 inh, C8 TRAIL sens)
COC(=O)c1sccc1NC(=O)c1ccc2c(c1)OCO2	none | PPC-1 tox inactive
COc1ccc(N2CC(C(=O)Nc3cccnc3)CC2=O)cc1 (centres undefined)	none (no result: STAT3 inh-1, STAT1 inh, PPC-1+TRAIL kill)
CCn1c(-c2ccc(N(C)C)cc2)nc2ccccc21	STAT3 inh-1 44, C8 TRAIL sens 65, PPC-1+TRAIL kill 60 | STAT3 inh-2 inactive | NFkB inh STAT3ct inactive | STAT1 inh 2 inactive | PPC-1 tox 60
Cc1cc(NC(=O)CSC2=Nc3ccccc3C3=NC(Cc4ccccc4)C(=O)N23)n[nH]1 (centres undefined)	none | PPC-1 tox inactive
CCC(=O)Nc1cccc2cccnc12	none
COc1ccc(NC(=O)C2(C)CCN2CCOc2ccccc2)cc1OC (centres undefined)	none (no result: STAT3 inh-1, STAT1 inh, Platelet DG rel, PPC-1+TRAIL kill)
COc1ccc(C(=O)Nc2ccc3c(c2)OCCO3)cc1	STAT3 inh-1 66, C8 TRAIL sens 72, PPC-1+TRAIL kill 75 (no result: Platelet DG rel) | STAT3 inh-2 inactive | NFkB inh STAT3ct inactive | STAT1 inh 2 inactive | PPC-1 tox 73
CN(C)S(=O)(=O)Oc1cccc(C(=O)Nc2ccc(Cl)cc2)c1	STAT3 inh-1 71 | STAT3 inh-2 56 | NFkB inh STAT3ct inactive | STAT1 inh 2 inactive
CC(C)COc1ccc(C(=O)Nc2scc(-c3ccc(Cl)cc3Cl)c2C(N)=O)cc1	STAT3 inh-1 49 | STAT3 inh-2 inactive | NFkB inh STAT3ct inactive | STAT1 inh 2 inactive
Cc1cccc(NC(=O)c2ccc3c(c2)OCCO3)c1C	none (no result: STAT3 inh-1, STAT1 inh, PPC-1+TRAIL kill)
O=C(C1CCC(CNc2nc(=S)[nH]c3ccccc23)CC1)N1CCN(c2ccccn2)CC1 (centres undefined)	STAT3 inh-1 50 | STAT3 inh-2 52 | NFkB inh STAT3ct inactive | STAT1 inh 2 35
C/C(=N/NC(=O)c1cccs1)c1c(C)[nH]n(-c2nc3ccccc3s2)c1=O	STAT3 inh-1 56, C8 TRAIL sens 89, PPC-1+TRAIL kill 77 | STAT3 inh-2 inactive | NFkB inh STAT3ct inactive | STAT1 inh 2 inactive | PPC-1 tox 75
CCOC(=O)c1cnc2c(N=Nc3cccc(Cl)c3)c(N)nn2c1N	none (no result: C8 TRAIL sens, Platelet DG rel)
OC[C@@H]1CN(Cc2ccco2)C[C@H](n2cnc3c(Nc4ccccc4)ncnc32)O1	none (no result: STAT3 inh-1, STAT1 inh, Platelet DG rel, PPC-1+TRAIL kill)
Cc1ccc(NC(=O)c2ccc3c(c2)OCCO3)cc1	STAT3 inh-1 77, C8 TRAIL sens 67, PPC-1+TRAIL kill 56 | STAT3 inh-2 inactive | NFkB inh STAT3ct inactive | STAT1 inh 2 inactive | PPC-1 tox 56
CCOC(=O)/C(C#N)=C\c1cc(C)n(-c2ccccc2)c1C	STAT3 inh-1 45 | STAT3 inh-2 inactive | NFkB inh STAT3ct inactive | STAT1 inh 2 inactive
C[C@H](NC(=O)C[C@@H]1C=C[C@@H](NC(=O)CN2CCOCC2)[C@@H](CO)O1)c1ccccc1	none (no result: STAT3 inh-1, STAT1 inh, Platelet DG rel, PPC-1+TRAIL kill)
Fc1ccccc1NC(=S)Nc1cccc2cnccc12	none | PPC-1 tox inactive
Cc1ccc(-c2nc(NC(=O)c3nn(C)cc3[N+](=O)[O-])sc2C)cc1C	STAT3 inh-1 49, C8 TRAIL sens 95 | STAT3 inh-2 inactive | NFkB inh STAT3ct 17 | STAT1 inh 2 inactive
Cc1cc(C)c(C(O)c2ncc(-c3ccccc3Cl)[nH]2)c(C)c1 (centres undefined)	none (no result: STAT3 inh-1, STAT1 inh, Platelet DG rel, PPC-1+TRAIL kill)
Cc1ccccc1C(=O)N(C)[C@H]1C[C@H]2c3[nH]c4ccccc4c3CCN2C(=O)[C@H]1[C@H](C)O	none (no result: STAT3 inh-1, STAT1 inh, Platelet DG rel, PPC-1+TRAIL kill)
NC(=O)c1ccc(-c2ncc(-c3ccccc3)o2)cc1	STAT3 inh-1 54 | STAT3 inh-2 inactive | NFkB inh STAT3ct 20 | STAT1 inh 2 inactive
NC(=O)c1ccsc1NC(=O)c1ccc(N2CCCC2=O)cc1	STAT3 inh-1 62, C8 TRAIL sens 80, PPC-1+TRAIL kill 77 | STAT3 inh-2 inactive | NFkB inh STAT3ct inactive | STAT1 inh 2 inactive | PPC-1 tox 74
Cc1ccc(-c2nn(-c3ccccc3)cc2/C=N/NC(=O)c2ccc(Br)o2)cc1	STAT3 inh-1 46 | STAT3 inh-2 inactive | NFkB inh STAT3ct inactive | STAT1 inh 2 inactive
Cn1cc(CC(=O)N2CCN(c3ccc(Cl)cc3)CC2)c2ccccc21	none | PPC-1 tox inactive
Cn1c(-c2ccccc2)cnc1SCC(=O)N1CCCCC1	STAT3 inh-1 66 | STAT3 inh-2 inactive | NFkB inh STAT3ct inactive | STAT1 inh 2 inactive
